# Laboratory results: PubChem BioAssay (NCATS)
# Unmarked numbers belong to inactive results. Calls follow the shape of the dose curve; as a rule, active = well fitted inhibition curve with a large enough effect; inconclusive = small, poorly fitted or top-dose-only effect; inactive = flat fitted curve, though single readings scatter. Results filed as inconclusive are left out.
# Molecular target: Ubiquitin carboxyl-terminal hydrolase 1 (Homo sapiens) (UniProt O94782)
# Assay: Inhibitors of USP1/UAF1: Pilot qHTS (AID 504865);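 also: rhodamine fluorescence freed from ubiquitin-rhodamine substrate followed over time; top concentration of the series differs between compounds; % is scaled to controls: 0 for no effect and ±100 for the full control effect; nearly all actives have a fitted effect of over 35% in size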
# Settings: purified USP1/UAF1, Ub-rhodamine cleavage fluorescence; series mostly up to 114 µM; activity change, negative = inhibition: at the top concentration
# Procedure, shortened: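 In 50mM HEPES pH 7.8 containing 0.5mM EDTA, 1mM TCEP, 0.1 mg/ml BSA and 0.01% Tween-20, 1nM USP1/UAF1 is exposed to compound for 15 min, then Ub-Rho (150nM final) is added and fluorescence is read over time.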
# Sequence of Ubiquitin carboxyl-terminal hydrolase 1 (Homo sapiens) (O94782 whole entry, looked up): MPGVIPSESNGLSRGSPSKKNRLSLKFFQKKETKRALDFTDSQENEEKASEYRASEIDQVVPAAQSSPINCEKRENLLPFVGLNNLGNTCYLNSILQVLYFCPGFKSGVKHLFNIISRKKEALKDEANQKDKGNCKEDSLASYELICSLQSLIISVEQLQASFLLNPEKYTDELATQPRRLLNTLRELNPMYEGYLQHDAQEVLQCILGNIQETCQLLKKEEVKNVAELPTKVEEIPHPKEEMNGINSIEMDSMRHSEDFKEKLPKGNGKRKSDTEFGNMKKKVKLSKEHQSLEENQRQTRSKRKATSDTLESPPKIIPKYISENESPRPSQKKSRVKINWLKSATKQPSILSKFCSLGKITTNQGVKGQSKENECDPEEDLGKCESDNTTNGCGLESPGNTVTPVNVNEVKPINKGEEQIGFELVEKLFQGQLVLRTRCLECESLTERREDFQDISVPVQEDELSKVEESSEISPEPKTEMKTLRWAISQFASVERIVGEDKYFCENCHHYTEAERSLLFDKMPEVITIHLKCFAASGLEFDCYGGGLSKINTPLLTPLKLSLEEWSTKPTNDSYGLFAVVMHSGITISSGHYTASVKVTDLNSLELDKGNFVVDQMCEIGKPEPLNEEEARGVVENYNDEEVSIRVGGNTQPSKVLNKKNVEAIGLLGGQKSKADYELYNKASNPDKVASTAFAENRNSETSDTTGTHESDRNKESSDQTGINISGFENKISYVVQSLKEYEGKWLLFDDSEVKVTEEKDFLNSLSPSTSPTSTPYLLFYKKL
row,SMILES,"activity change, negative = inhibition"
1,Cc1cc(NC(=O)Nc2ccc(N(C)C)cc2)c2cc(F)cc(F)c2n1,-8.09%
2,Nc1ccn([C@@H]2O[C@H](CO)[C@@H](O)[C@H]2O)c(=O)n1,3.3%
3,CC1(C)OC2CC3C4CC(F)C5=CC(=O)C=CC5(C)C4C(O)CC3(C)[C@]2(C(=O)CO)O1 (stereo not given in full),-4.5%
4,COc1ccnc(CS(=O)c2nc3ccc(OC(F)F)cc3[nH]2)c1OC (stereo not given),-5.1%
5,CN[C@H]1[C@@H](O[C@@H]2[C@H](O[C@@H]3[C@@H](O)[C@@H](O)[C@@H](N=C(N)N)[C@@H](O)[C@@H]3N=C(N)N)O[C@H](C)[C@@]2(O)C=O)O[C@@H](CO)[C@@H](O)[C@H]1O,11.8% [at 54.9 µM]
6,CS(=O)(=O)c1ccc(C2=C(c3ccccc3)C(=O)OC2)cc1,-3.54%
7,Cc1ccc(NC(=O)c2cccc(N(C)C)c2)cc1NC(=O)c1ccc(O)cc1,-13.5%
8,CCCCC[C@H](O)C=C[C@H]1[C@H](O)CC(=O)[C@H]1CCCCCCC(=O)O,-14.6%
9,COc1cc2c(cc1OC)CC(=O)N(CCCN(C)C[C@H]1Cc3cc(OC)c(OC)cc31)CC2,-5.95%
10,C[C@H]1O[C@@H](n2cc(F)c(=O)[nH]c2=O)[C@H](O)[C@H]1O,-5.5%

# Molecular target: DNA dC->dU-editing enzyme APOBEC-3G (Homo sapiens) (UniProt Q9HC16)
# Assay: qHTS for inhibitors of Vif-A3G interactions: Validation (AID 588379); also: 0% is about no effect
# Settings: Vif-A3G protein interaction assay; series mostly up to 46.1 µM; activity change, negative = inhibition: at the top concentration
# Procedure, shortened: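 Yellow fluorescence (Ex 488, Em 500-530) of Vif-coexpressing HeLa A3G-eYFP cells, scanned by Acumen cytometer, reports blocked A3G degradation. Cells plated at 700/well overnight at 37 deg C before compound addition, then a further overnight compound incubation at 37 deg C.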
# Sequence of DNA dC->dU-editing enzyme APOBEC-3G (Homo sapiens) (Q9HC16 whole entry, looked up): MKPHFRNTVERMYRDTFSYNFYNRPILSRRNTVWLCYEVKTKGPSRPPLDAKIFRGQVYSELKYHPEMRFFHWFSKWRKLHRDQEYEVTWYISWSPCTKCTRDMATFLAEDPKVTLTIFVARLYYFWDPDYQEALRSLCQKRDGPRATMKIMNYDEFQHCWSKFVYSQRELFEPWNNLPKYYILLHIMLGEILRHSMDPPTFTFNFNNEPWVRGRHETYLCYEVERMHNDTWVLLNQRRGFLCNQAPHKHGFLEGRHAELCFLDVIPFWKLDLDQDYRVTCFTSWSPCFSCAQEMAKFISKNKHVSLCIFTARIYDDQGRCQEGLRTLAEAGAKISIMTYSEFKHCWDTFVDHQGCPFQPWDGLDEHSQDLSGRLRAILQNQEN
row,SMILES,"activity change, negative = inhibition [%]"
1,CCCCC(C=O)NC(=O)C(CC(C)C)NC(=O)OCc1ccccc1 (stereo not given),0.188
2,COc1nccc(-c2c(-c3ccc(F)cc3)ncn2C2CCC(O)CC2)n1 (stereo not given),7.84
3,CC1C(=O)OC2C(O)C34C5CC(C(C)(C)C)C36C(OC(=O)C6O)OC4(C(=O)O5)C12O (stereo not given),1.82
4,CN1CCN2c3ncccc3Cc3ccccc3C2C1 (stereo not given),-5.62
5,COc1ccc(CCN(C)CCCOc2ccc(S(=O)(=O)c3[nH]c4ccccc4c3C(C)C)cc2)cc1OC,6.31
6,Cc1cc(NC(=O)Nc2ccc(N(C)C)cc2)c2cc(F)cc(F)c2n1,-1.7
7,Nc1ccn([C@@H]2O[C@H](CO)[C@@H](O)[C@H]2O)c(=O)n1,-5.33
8,O=c1cc(-c2ccc(O)c(O)c2)oc2cc(O)cc(O)c12,-3.26
9,Cc1ccc(NC(=O)c2cccc(N(C)C)c2)cc1NC(=O)c1ccc(O)cc1,-1.12
10,CCCCC[C@H](O)C=C[C@H]1[C@H](O)CC(=O)[C@H]1CCCCCCC(=O)O,-0.154
